Assay outcomes from PubChem BioAssay.
ROMK mod – modulators of human ROMK potassium channel; Tet-inducible ROMK, thallium flux fluorescence; actives lie on both sides; 130,000 tested, 2% active; B-score at 10 µM; P48048;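 active = signal ratio slope over the read window, or its plate-corrected B-score, at least 3 SD from the plate mean, either direction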;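 also: B-score of the F/F0 ratio slope over 7 to 12 s after thallium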
INS promoter inh – TRM-6 insulin promoter activity inhibition; 130,000 tested, 0.9% active; AID 1273; TRM-6 cells (human fetal islet line), insulin promoter-eGFP reporter, imaging; reporter expression induced with tamoxifen; inhibition, % at 2 µM;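 active = inhibition above the mean plus 3 SD, with well images judged a real hit on visual review, cut at about 60% in these data, passing the limit was not always enough; inconclusive = inhibition over the cutoff but images rejected on review; inactive = inhibition not above the cutoff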
WT yeast gro inh – growth inhibition of WT yeast, mitochondrial fusion screen; inhibition, % at 10 µM; mitochondrial fusion phenotypic screen, WT strain; 190,000 tested, 2.1% active; AID 1362; in the data active = inhibition above about 58%; tested in S. cerevisiae
Cl transport mod – modulators of human KCC2 chloride dependent transport; Q9H2X9; KCC2 cells, thallium flux FluoZin-2 fluorescence; B-score of Tl+ flux slope (higher = more flux/activation; lower = inhibition) at 10 µM; 190,000 tested, 2.2% active; AID 1456;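 active = thallium flux slope and its plate-corrected score both differing from the plate sample mean at a set confidence after two filtering rounds, in either direction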;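 also: slope of fluorescence scaled to starting intensity during 10 to 20 s after thallium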
L major viab – reduces viability of Leishmania major promastigotes | resazurin fluorescence viability | inhibition, % at 10 µM | 200,000 tested, 9% active | AID 1063; in the data active = inhibition above about 50%;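 also: promastigotes grown with compound for 44 hours at 28 °C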
Insulin prom up – MIN6 insulin promoter up-regulation; AID 1625; 190,000 tested, 0.3% active; z-score at 5 µM; MIN6 insulin promoter-GFP reporter, high-content imaging; stronger effect = higher value;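 active = z-score above 3 at 5 µM with at least 500 cells counted in the well; inconclusive = wells under 500 cells, flagged as cytotoxic or low count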
* marks the source's active call; other numbers are inactive results; i = inactive; u = inconclusive; x = no result given. Only some compounds are listed: those with a hit (about 12% of all), similar ones and a draw of the others.

SMILES | ROMK mod | INS promoter inh | WT yeast gro inh | Cl transport mod | L major viab | Insulin prom up
COc1ccc(S(=O)(=O)Nc2cc(OC)c(NC(=O)c3ccco3)cc2OC)cc1 | -0.93 | 6 | 0 | -0.025 | 14 | -0.31
Cc1cccc(CN2CCN(Cc3cccc(-n4cccn4)c3)CC2CCO)n1 (stereo not drawn) | 0.011 | x | -1 | -0.023 | -4 | x
O=C(CNC(c1ccccc1)c1ccccc1)Nc1c(F)cccc1F | -0.00049 | -4 | 15 | -0.72 | 10 | -0.39
COc1ccc(OCC(=O)NNC(=O)C(=O)Nc2ccc(C)cc2)cc1 | 0.00081 | 35 | -5 | 22* | 1 | 0.49
CC1=NN(c2ccc(C)c(C)c2)C(=O)/C1=C\C=C\c1ccc([N+](=O)[O-])o1 | 0.91 | -331 | 80 | 0.91 | 98* | -0.86
O=C(COc1ccc(OCc2ccccc2)cc1)NN=C1CCCC1 | -0.28 | x | -3 | -0.95 | -2 | 0.11
Cc1cc(-c2ccco2)n2c(nc3ccccc32)c1C#N | -0.29 | -8 | 23 | -0.78 | -4 | 0.95
O=C(NCc1ccccc1)c1ccc(Cl)cc1 | 1.3 | x | x | 0.86 | x | 1.2
NC(=O)CSc1nnc(-c2ccc(S(=O)(=O)N3CCOCC3)cc2)n1Cc1ccccc1 | 1.1 | 29 | 1 | x | -5 | x
OC(COCc1ccc(Cl)cc1)CN1CCN(c2ccccn2)CC1 (stereo not drawn) | x | 28 | -4 | 0.91 | 36 | 0.55
Cc1ccc(Nc2nc3c([nH]2)c(=O)n(C)c(=O)n3C)cc1 | x | 6 | 48 | -0.13 | 3 | 3.3*
CC(=O)Nc1ccc(Nc2cc(C)nc3c(-c4ccc(Cl)cc4)c(C)nn23)cc1 | -0.44 | x | 14 | 0.4 | 93* | 0.32
CCN(CCNC(=O)C1CCCN(S(=O)(=O)CC)C1)c1ccccc1 (stereo not drawn) | 0.58 | -68 | 1 | x | -3 | 3.1*
CC(C)NS(=O)(=O)c1ccc(OCC(=O)NCC2CCCO2)c(Cl)c1 (stereo not drawn) | 0.044 | 15 | -6 | -0.28 | -5 | x
COc1ccc([N+](=O)[O-])cc1NC(=O)C(C)N1CCN(C(=O)c2ccco2)CC1 (stereo not drawn) | 0.43 | 7 | -10 | -0.2 | 0 | x
Cc1c(N(C(=O)Nc2ccccc2)C2=NCC(C)S2)c(=O)n(-c2ccccc2)n1C (stereo not drawn) | x | 36 | 82* | -0.55 | 1 | 0.44
O=C(Nc1nc(-c2ccccn2)cs1)C1CC1 | x | x | 10 | 0.47 | 86* | -0.73
CCNC(=S)N/N=C(\C)c1cccc(OC)c1 | 0.2 | 42 | 9 | 2.4 | 9 | 2.6
N=C1c2ccccc2CN1NC(=O)c1cccc(S(=O)(=O)N2CCCC2)c1 | x | x | 4 | 0.15 | -4 | 0.27
CC(C)(C)C(=O)/C(=C\c1ccc([N+](=O)[O-])cc1)n1cncn1 | x | -88 | 60 | 0.41 | 100* | x
CC(C)(C)N=C1C([N+](=O)[O-])=CC=C2C1=NC1(CCCCC1)N2O | x | -10 | 21 | -0.25 | 17 | 0
COc1cccc(C(C)NC(=S)NCc2ccc(Cl)cc2)c1 (stereo not drawn) | 0.58 | 21 | 66* | -1.8 | -6 | -0.48
Cc1ccc(NC(=O)CN(c2ccc(Cl)cc2)S(=O)(=O)c2cc([N+](=O)[O-])ccc2Cl)cc1 | -0.37 | 8 | 30 | 0.036 | 59* | -0.01
CCOC(=O)C1CCN(C(c2cccnc2)c2c(NC(=O)c3ccco3)sc(C)c2C)CC1 (stereo not drawn) | -1.3 | 29 | 42 | x | 93* | -0.06
N#Cc1c(N)nc(SC2CCCCC2=O)c(C#N)c1-c1ccco1 (stereo not drawn) | 0.94 | x | x | x | 6 | x
SMILES | ROMK mod | INS promoter inh | WT yeast gro inh | Cl transport mod | L major viab | Insulin prom up
COC(=O)CCC(=O)Nc1ccc(S(=O)(=O)N2CCCCCC2)cc1 | x | 23 | -14 | 0.12 | -4 | 0.06
CSc1ccc(C(=O)C2CCCN(Cc3ccc(N4CCNC4=O)cc3)C2)cc1 (stereo not drawn) | 0.083 | x | 5 | -0.71 | 29 | -1.1
CCOc1ccc(C(C)=O)cc1CSc1nnnn1-c1ccc(O)cc1 | 1.4 | x | -16 | 0.063 | 60* | -0.27
Cc1ccc(C(C)C)cc1OCC(=O)N/N=C/c1ccc2c(c1)OCCO2 | 0.43 | 23 | 77* | -0.28 | 90* | 0.43
COC(=O)c1ccc(OCCOc2ccc(C(=O)OC)cc2)cc1 | 0.34 | -21 | -7 | 0.35 | -1 | x
Cc1nn(-c2ccccc2)c(N2CCCC2)c1/C=N/O | 0.3 | 53 | -7 | -0.032 | 72* | 1.5
O=C(N/N=C/c1cn(-c2ccccc2)nc1-c1cc2ccccc2o1)c1ccncc1 | 0.051 | 0 | 43 | -1.6 | 43 | -1.7
N=c1c(-c2nc3ccccc3[nH]2)cc(C(=O)c2ccco2)nn1-c1ccccc1 | 0.37 | -14 | -6 | -1.2 | 100* | -0.52
O=C(CSc1nnc(Cc2ccsc2)o1)c1ccccc1 | -0.73 | x | x | -4.3 | x | -0.39
CCOc1ccc(NC(=O)CSc2nnc(N)s2)c([N+](=O)[O-])c1 | x | 57 | -9 | -0.16 | 3 | 0.03
CSc1ccc(S(=O)(=O)NCCCOC(C)C)cc1 | 0.64 | x | 2 | 0.52 | -1 | -0.27
Cc1ccccc1C(=O)c1cccn1CC(=O)NCCC1=CCCCC1 | -0.96 | -67 | 27 | -0.83 | 3 | 0.16
Cc1ccc(C(=O)CSC2=C(C#N)C(c3ccco3)C3=C(CC(C)(C)CC3=O)N2)cc1 (stereo not drawn) | -0.041 | 17 | 35 | x | 90* | -1.7
CCC(CO)[n+]1c(C)cc(/C=C2\Sc3ccccc3N2Cc2ccccc2)cc1C (stereo not drawn) | x | x | 59* | i | 100* | u
COc1cc(C(C(=O)NC2CCCCC2)N(C(=O)Cc2c[nH]c3ccccc23)c2ccc(C)cc2)cc(OC)c1OC (stereo not drawn) | -1.9 | 14 | -28 | -0.28 | 90* | 0.36
O=C1C=C(Nc2ccccc2C(=O)O)c2ccccc2C1=O | x | x | x | 0.14 | x | 0.21
O=C(NC(=S)Nc1ccc(N2CCCCC2)cc1)c1ccc2c(c1)OCCO2 | 0.82 | -69 | 2 | 1.1 | 64* | 0.72
COc1ccc(C2C(C#N)=C(N)N(c3sc4c(c3C#N)CCCC4)C3=C2C(=O)CC(C)(C)C3)cc1 (stereo not drawn) | -0.42 | -3 | 10 | -1.2 | 83* | 0.11
